In PubChem BioAssay AID2544 (Sanford-Burnham Center for Chemical Genomics, 2010):
In all, about 330,000 compounds went through this assay and about 390 (0.12%) were called active. This excerpt belongs to a sample that is enriched for actives. A number with no mark means an inactive call.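 How the source made its calls: active means inhibition reaching a set limit with compound at 10 µM in the primary screen (cut at about 35% in these data); inactive means the rest.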

Target: Intestinal-type alkaline phosphatase (Homo sapiens) (UniProt P09923)
Sequence (P09923 whole entry, looked up): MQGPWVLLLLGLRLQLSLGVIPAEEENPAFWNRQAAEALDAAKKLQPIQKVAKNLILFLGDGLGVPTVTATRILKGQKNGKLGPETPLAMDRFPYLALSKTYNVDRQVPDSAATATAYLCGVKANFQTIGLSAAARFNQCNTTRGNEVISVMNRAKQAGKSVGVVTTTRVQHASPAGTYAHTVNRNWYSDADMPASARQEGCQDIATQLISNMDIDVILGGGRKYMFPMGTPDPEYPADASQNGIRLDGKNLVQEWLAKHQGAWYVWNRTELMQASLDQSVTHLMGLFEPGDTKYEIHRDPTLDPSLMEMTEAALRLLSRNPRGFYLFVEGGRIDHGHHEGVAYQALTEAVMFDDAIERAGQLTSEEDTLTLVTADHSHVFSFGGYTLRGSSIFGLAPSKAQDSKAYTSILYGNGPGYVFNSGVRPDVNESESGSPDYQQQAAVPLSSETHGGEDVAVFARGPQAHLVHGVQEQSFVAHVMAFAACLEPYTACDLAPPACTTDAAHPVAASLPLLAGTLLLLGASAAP
Assay: human IAP inhibitors, primary screen, biochemical, luminescence, uHTS (AID 2544);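 further: plate controls were DMSO wells with enzyme for no effect and no-enzyme buffer wells for full effect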
Conditions: purified IAP, CDP-Star luminescence, 30 min; at 10 µM; active compounds read high

Row | Compound | inhibition [%]
1 | Cc1ccc(C(=O)N(CC(=O)NC2CCCC2)c2ccc(F)cc2)s1 | -20.5
2 | CC1O[C@@H](OC2C(O)C(C)O[C@H](OC(=O)[C@]34CCC(C)(C)C[C@H]3C3=CCC5[C@@]6(C)CC(O)C(O[C@@H]7OC(CO)C(O)[C@@H](O)[C@@H]7O)[C@@](C)(C(=O)O)C6CC[C@@]5(C)[C@]3(CO)CC4)C2O[C@H]2OC(C)[C@@H](O[C@@H]3OCC(O[C@@H]4OC(CO)C(O)[C@H](O)C4O)[C@@H](O)[C@@H]3O)[C@H](O)C2O)C(O)C(O)C1O (some centres not stated) | -8.3
3 | Cc1nc(-c2ccc(F)cc2)c(CC(=O)Nc2cc(S(=O)(=O)N3CCCCC3)ccc2C)s1 | -13.3
4 | COc1ccccc1C(=O)NCCC(=O)NN1C(=O)NC2(CCCCC2)C1=O | 14.4
5 | COCCNC(=O)/C(C#N)=C/c1cccc(OCc2ccccc2)c1 | 1.1
6 | Cc1ccc(C(=O)NNC2=Nc3cc([N+](=O)[O-])ccc3OC2)cc1 | -72.1
7 | CN(C(=O)CSc1cccc[n+]1[O-])C1CCCCC1 | 2.3
8 | Oc1ccc(CNc2ccccc2O)cc1 | -0.8
9 | Cc1ccc(N(CC(=O)NCC2CCCO2)C(=O)CNS(=O)(=O)c2ccc(Cl)cc2)cc1 (configuration not stated) | 6.2
10 | c1csc(-c2nnc(COc3ncnc4sccc34)o2)c1 | 13.5
11 | CC(C)C[C@H](NC(=O)[C@@H]1O[C@H]1C(=O)O)C(=O)NCCCCN=C(N)N | 14.6
12 | CC[C@]1(c2ccccc2OC)C(=O)N(C(=O)OC)N1C(=O)OC | 8.5
13 | O=C(CNC(=O)c1n[nH]c2ccccc12)Nc1cc(Cl)ccc1Cl | -16.2
14 | COc1cccc(CNS(=O)(=O)c2ccc3c(c2)CC(C)N3C(=O)C2CCC2)c1 (configuration not stated) | 4.9
15 | COc1ccc(-c2nc3cc(C)ccn3c2NC2CCCCC2)cc1SC1CCCCC1 | 18.9
16 | COc1ccc(C2C(C#N)=C(N)N(c3ncn[nH]3)C3=C2C(=O)CCC3)cc1 (configuration not stated) | 6.9

Row | Compound | inhibition [%]
17 | CCn1nnnc1SCC(=O)c1ccc(C)cc1C | -4
18 | CN(Cc1ccccc1Cl)C(=O)C1CCC(=O)N(CCc2cccc(F)c2)C1 (configuration not stated) | -4.4
19 | CCOc1ccc(NC(=O)CN(C)C(=O)CCSc2ccc(F)cc2)cc1OCC | -1.7
20 | Cn1c(=O)c2c(nc(N/N=C/c3cccs3)n2Cc2ccc(Br)cc2)n(C)c1=O | -142
21 | CC(C)(C)OC(=O)N1CCC(NC(=O)c2[nH]cnc2C(=O)N[C@@H](Cc2ccccc2)C(=O)OCc2ccccc2)CC1 | -35.2
22 | Cc1cccn2c(=O)nc(SCC(=O)NCc3ccccc3Cl)nc12 | -1.6
23 | CSc1ccc(CNC(=O)c2ccc(NC(=O)C3=CSCCO3)cc2)cc1 | 17.2
24 | CCc1c(C)nc(N)n2c(SCC(=O)NC3CCCCC3)nnc12 | -2.5
25 | COc1ccc(Cl)cc1-n1c(=S)sc2c(=O)n(-c3ccc(F)cc3)c(SCC(=O)O)nc21 | 10.8
26 | CCN(C(=O)COC(=O)c1cc(S(=O)(=O)N2CCc3ccccc32)ccc1OC)C1CCS(=O)(=O)C1 (configuration not stated) | 8.6
27 | CCOc1ccccc1NC(=S)N1CCN(c2cccc(C)c2C)CC1 | -5.2
28 | CC(C)(C)C(=O)N(Cc1ccccc1)c1ccccn1 | -10.9
29 | COc1ccc(CCOC2OC(CO)C(OC(=O)/C=C/c3ccc(O)c(OC)c3)C(O[C@H]3O[C@@H](C)[C@H](O)[C@@H](O)[C@H]3O)C2O)cc1O (some centres not stated) | 4.7
30 | Cc1sc2ncn(CC(=O)NCCN(C)C)c(=O)c2c1S(=O)(=O)N1CCC(C)CC1 | 10.2
31 | NC(=O)c1nsc(C(=O)N(CC(=O)NCc2ccc(F)cc2)Cc2ccco2)c1N | -10.8
32 | Cc1cc(NC(=O)C(C)N2C(=O)c3ccccc3S2(=O)=O)no1 (configuration not stated) | -15.1
